Molecules are shown by their SMILES. Values joined by “and” are separate entries in the source; they are usually repeats but may differ in a detail not shown here. Equal values may be shown once. Results filed as inconclusive are left out. Unmarked numbers belong to inactive results. Active and inactive are the calls of the source. Calls come from the whole dose curve; as a rule, active = well fitted curve in the direction sought with a large enough effect; inconclusive = small, poorly fitted or top-dose-only effect, or another doubt; inactive = no such curve, though single readings can be large; an effect the other way counts as inactive or inconclusive.

One test has as its system MKL-1. Kind of test: qHTS assay to identify novel small-molecules to repurpose for Merkel cell carcinoma treatment (AID 1296009). Note: nearly all actives have a fitted effect of over 60% in size. The conditions noted are these: MCC and control cell lines, CellTiter-Glo viability, 72 h; series mostly up to 46 µM. The method in brief: (§1)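 qHTS format: cells treated with library compounds in DMSO across 8 (NPC) or 11 (MIPE) concentrations. Readout after 72 hr at 37 degree celsius was CellTiter-Glo luminescence.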
(Quantitative high-throughput screening tests each substance at several concentrations.)

The test system of the next test is MKL-2. Described as above. The conditions noted are these: MCC and control cell lines, CellTiter-Glo viability, 72 h; series mostly up to 46 µM. The essentials: as §1
The test system of a further test is C33A. The test is described as follows: Primary qHTS to identify gynecologic anti-cancer compounds using libraries of approved drugs and bioactive compounds (AID 1345084). Note: nearly all actives have a fitted effect of over 55% in size. The conditions noted are these: Gynecologic cancer cell panel viability, ATPlite luminescence, 48 h; series mostly up to 57.5 µM. The essentials:
(§2)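 48 h compound exposure at 37 C, 5% CO2; five-point qHTS. ATPlite luminescence readout of cell ATP.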

For the next test, the system named is CAOV3. The description is as above. The conditions noted are these: Gynecologic cancer cell panel viability, ATPlite luminescence, 48 h; series mostly up to 57.5 µM. The essentials:
as §2
Background: Cellular ATP, detected with luciferase, serves as a proxy for viable cell number.

Another test concerns CASKI. Described as above. The conditions noted are these: Gynecologic cancer cell panel viability, ATPlite luminescence, 48 h; series mostly up to 57.5 µM. The essentials:
as §2

A further test deals with Es-2. Described as above. The conditions noted are these: Gynecologic cancer cell panel viability, ATPlite luminescence, 48 h; series mostly up to 57.5 µM. The essentials: as §2
Another test deals with HeLa. The description is as above. The conditions noted are these: Gynecologic cancer cell panel viability, ATPlite luminescence, 48 h; series mostly up to 57.5 µM. The essentials:
as §2

The next test has as its system JEG-3. The test is described as above. The conditions noted are these: Gynecologic cancer cell panel viability, ATPlite luminescence, 48 h; series mostly up to 57.5 µM. The method in brief: as §2
The next test deals with OV90. The description is as above. The conditions noted are these: Gynecologic cancer cell panel viability, ATPlite luminescence, 48 h; series mostly up to 57.5 µM. The essentials:
as §2

In another test the test system is PA-1. The description is as above. The conditions noted are these: Gynecologic cancer cell panel viability, ATPlite luminescence, 48 h; series mostly up to 57.5 µM. The essentials:
as §2

For another test, the system named is SKOV3. The test is described as above. The conditions noted are these: Gynecologic cancer cell panel viability, ATPlite luminescence, 48 h; series mostly up to 57.5 µM. The essentials: as §2
For a further test, the system named is Tov-21-G. Described as above. The conditions noted are these: Gynecologic cancer cell panel viability, ATPlite luminescence, 48 h; series mostly up to 57.5 µM. The method in brief:
as §2

Another test concerns Tov112D. Described as above. The conditions noted are these: Gynecologic cancer cell panel viability, ATPlite luminescence, 48 h; series mostly up to 57.5 µM. The method in brief: as §2
Another test concerns UISO. The test is described as follows: qHTS assay to identify novel small-molecules to repurpose for Merkel cell carcinoma treatment (AID 1296009). Note: nearly all actives have a fitted effect of over 60% in size. The conditions noted are these: MCC and control cell lines, CellTiter-Glo viability, 72 h; series mostly up to 46 µM. The essentials: as §1
The next test concerns WaGa. The description is as above. The conditions noted are these: MCC and control cell lines, CellTiter-Glo viability, 72 h; series mostly up to 46 µM. The essentials: as §1
The nature of test [1]: qHTS assay to identify inhibitors of the type 1 interferon - major histocompatibility complex class I in skeletal muscle: Counter screen cell viability and HiBit confirmation (AID 1347412). For all read-outs here: nearly all actives have a fitted effect of over 60% in size. The conditions noted are these: iHSKM muscle cells + IFN-b, HiBiT or CellTiter-Glo, 24 h; for activity change, negative = inhibition: at 45.9 µM (top of the series). The essentials:
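Human myoblast knock-in line, 4.0 ng/ml IFN-beta stimulation, 24 h compound treatment. Endpoints: HiBiT lytic luminescence (HLA-B level) and CellTiter Glo (ATP). Dosing 12 concentrations, 3-fold steps, 46 uM highest final.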

The test system of a further test is Hek293T. Kind of test: Primary qHTS to identify gynecologic anti-cancer compounds using libraries of approved drugs and bioactive compounds (AID 1345084). Note: nearly all actives have a fitted effect of over 55% in size. The conditions noted are these: Gynecologic cancer cell panel viability, ATPlite luminescence, 48 h, control line for the selectivity index; series mostly up to 57.5 µM. The essentials: as §2
% is set by controls: 0 for no effect and ±100 for the full control effect; potency is the fitted concentration of half-maximal effect.

Consider `CC(C)c1noc(N2CCC(COc3ccc(-c4ccc(S(C)(=O)=O)cc4)nc3)CC2)n1`, for which the Potency entry with MKL-1, in the test on MKL-2, with C33A, in the test on CAOV3, in the test on CASKI and with Es-2 was “inactive” each time. In addition, the Potency entry in the test with HeLa, in the test with JEG-3, in the test with OV90, with PA-1, with SKOV3 and with Tov-21-G was “inactive” throughout. Further, the Potency result with Tov112D is “inactive”.
As for `CC(C)c1ccc(Cn2ccc3c4c(N)nc(NC5CC5)nc4ccc32)cc1`, the Potency with MKL-1 was 14.8 µM (active); with MKL-2 it was 4.18 µM (active); with UISO, 14.8 µM (active); in the test with WaGa, 9.35 µM (active); in test [1] (HiBiT), 17.6 µM (active); in test [1] (Viability), 27.9 µM (active).
Turning to `Cc1ccc(S(=O)(=O)Nc2cc(Cl)ccc2C(=O)Nc2nc(-c3ccccc3)cs2)cc1`, the Potency entry with MKL-1, in the test on MKL-2 and in the test with WaGa was “inactive” throughout.
Take `O=C(CCCCCCNC(=O)c1cnc(N(c2ccccc2)c2ccccc2)nc1)NO`: the Potency was 9.35 µM (active) with MKL-1; 5.9 µM (active) in the test with MKL-2; 2.96 µM (active) in the test with WaGa; 11.2 µM (active) in the test on HeLa; 15.8 µM (active) in the test on JEG-3; 8.91 µM (active) with OV90. The Potency in the test on PA-1 was 3.16 µM (active); in the test with Tov112D, 28.2 µM (active).
As for `O=c1c2ccccc2nc2n1CCc1c-2[nH]c2ccccc12`, the Potency entry with MKL-1, in the test on MKL-2, in the test on WaGa, in the test with C33A, in the test on CAOV3 and in the test on CASKI was “inactive” throughout. Besides, the Potency result with Es-2, with HeLa, in the test with Hek293T, in the test on JEG-3, in the test on OV90 and with PA-1 was “inactive” each time. Moreover, the Potency entry with Tov-21-G and with Tov112D was “inactive” each time.
For the compound `CC(O)C1C(=O)N2C(C(=O)O)=C(SC3CNC(C(=O)N(C)C)C3)C(C)C12` (stereo not drawn), the Potency result with MKL-1, in the test on MKL-2, in the test on UISO, in the test with C33A, in the test on CAOV3 and in the test on CASKI was “inactive” throughout. Also, the Potency result in the test on Es-2, with HeLa, in the test on Hek293T, in the test with JEG-3, in the test with OV90 and in the test on PA-1 was “inactive” each time. The Potency result in the test with SKOV3, in the test on Tov-21-G and with Tov112D was “inactive” throughout.
For the compound `CC[C@H](CO)Nc1nc(NCc2ccccc2)c2ncn(C(C)C)c2n1`, the Potency result with MKL-1, with MKL-2 and in the test with WaGa was “inactive” each time. For the same compound, the Potency in test [1] (HiBiT) was 17.6 µM (active). In addition, the activity change, negative = inhibition in [1] (Viability) was -8.22%.
In the case of `CNC(=O)c1cc(Oc2ccc(NC(=O)Nc3cc(C(C)(C)C)nn3-c3ccc4ncccc4c3)c(F)c2)ccn1`, the Potency entry with MKL-1, in the test with MKL-2, with WaGa and in the test with CAOV3 was “inactive” each time. Besides, the Potency with PA-1 was 20 µM (active); in the test with Tov-21-G, 28.2 µM (active); in test [1] (HiBiT), 3.94 µM (active). Moreover, the activity change, negative = inhibition in test [1] (Viability) was 26.8%.
For `Cn1c(=O)n(-c2ccc(C(C)(C)C#N)cc2)c2c3cc(-c4cnc5ccccc5c4)ccc3ncc21`, the Potency entry with MKL-1, with MKL-2, in the test on WaGa, with HeLa and with JEG-3 was “inactive” throughout. Moreover, the Potency was 562 nM (active) in the test on CAOV3, 0.794 µM (active) in the test on Hek293T and 1.41 µM (active) in the test with OV90.
Take `Cc1cc(CN2CCN(c3c(Br)cnc4nc(-c5ccc(N6CCN(C)CC6)cc5)[nH]c34)CC2)no1`: the Potency is 3.32 µM (active) in the test on MKL-1; 26.4 µM (active) in the test on MKL-2; 1.58 µM (active) with HeLa; 8.83 µM (active) in [1] (HiBiT); 11.1 µM (active) in [1] (Viability). Also, the Potency result in the test on C33A, in the test with CASKI, in the test with Es-2, in the test on Hek293T, in the test with JEG-3 and in the test with OV90 was “inactive” in each case. Besides, the Potency result with SKOV3 was “inactive”.
`C=CC(=O)Nc1cccc(Oc2nc(Nc3ccc(N4CCN(C)CC4)cc3OC)ncc2Cl)c1`: the Potency in the test on MKL-1 is 2.64 µM (active); with WaGa, 2.96 µM (active); in the test with CASKI, 17.8 µM (active); in the test with SKOV3, 15.8 µM (active). In addition, the Potency result in the test with MKL-2, with C33A, with Es-2, with HeLa, with Hek293T and in the test on JEG-3 was “inactive” in each case. In addition, the Potency result with OV90 and in the test on PA-1 was “inactive” throughout.
For `NC(=O)Nc1cc(-c2cccc(F)c2)sc1C(=O)N[C@H]1CCCNC1`, the Potency in the test on MKL-1 is 3.32 µM (active); in the test with UISO, 4.18 µM (active); with WaGa, 5.26 µM (active); with C33A, 1.12 µM (active); in the test with CAOV3 it was 1580 nM (active); with CASKI, 1.78 µM (active). Besides, the Potency in the test with Es-2 was 0.631 µM (active); in the test with HeLa, 1.78 µM (active); with Hek293T, 1 µM (active); in the test with OV90, 2.82 µM (active); with PA-1, 2.82 µM (active); in the test on SKOV3, 0.631 µM (active). The Potency is 1.78 µM (active) in the test with Tov112D and 1.76 µM (active) in [1] (HiBiT).
On to `C[C@@H](Oc1cc(-c2cnn(C3CCNCC3)c2)cnc1N)c1c(Cl)ccc(F)c1Cl`, for which the Potency in the test on MKL-1 is 13.2 µM (active); with UISO, 14.8 µM (active); in the test with WaGa, 23.5 µM (active); with C33A, 20 µM (active); in the test on CAOV3, 11.2 µM (active) and 12.6 µM (active); in the test on CASKI, 14.1 µM (active). In addition, the Potency with HeLa is 3.55 µM (active) and 14.1 µM (active); in the test with Hek293T, 25.1 µM (active); in the test on JEG-3, 28.2 µM (active); in the test with OV90 it was 25.1 µM (active); in the test with PA-1, 14.1 µM (active); with Tov-21-G it was 14.1 µM (active). The results for the Potency in test [1] (HiBiT) and in [1] (Viability) were 17.6 µM (active) and 27.9 µM (active), respectively. In addition, the Potency entry with Tov112D was “inactive”.

The values above are taken from PubChem BioAssay (NCATS).
